Article PMC5540273 (PLoS ONE, 2017)

Tests used:
Details in all cases: concentration: 1 μM, replicates: in singlicate; n = 1
YANK1 = test system: T1, YANK1
T1 construct: gene STK32A

YANK2 = test system: T2, YANK2
T2 construct: gene STK32B

YANK3 = test system: T3, YANK3
T3 construct: gene STK32C

YES = test system: T4, YES
T4 construct: gene YES1

YSK1 = test system: T5, YSK1
T5 construct: gene STK25

YSK4 = test system: T6, YSK4
T6 construct: gene MAP3K19

ZAK = test system: ZAK
ZAP70 = test system: ZAP70
p38-alpha = test system: T7, p38-alpha
T7 construct: gene MAPK14

p38-beta = test system: T8, p38-beta
T8 construct: gene MAPK11

p38-delta = test system: p38-delta
p38-gamma = test system: T9, p38-gamma
T9 construct: gene MAPK12
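Also: KINOMEscan kinase panel screen.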

SMILES	%Inh (YANK1)	%Inh (YANK2)	%Inh (YANK3)	%Inh (YES)	%Inh (YSK1)	%Inh (YSK4)	%Inh (ZAK)	%Inh (ZAP70)	%Inh (p38-alpha)	%Inh (p38-beta)	%Inh (p38-delta)	%Inh (p38-gamma)
OCCCNc1nccc(-c2c(-c3cccc(C(F)(F)F)c3)nn3cc(C(F)(F)F)ccc23)n1 [GW630813]	0%	0%	0%	0%	1%	2%	0%	0%	99.4%	30%	20%	0%
COc1cc2nccc(Nc3ccc(OCc4ccc(NC(C)=O)cc4)cc3)c2cc1OC.Cl [GW440135]	0%	4%	0%	11%	0%	0%	10%	16%	18%	0%	24%	0%
COc1cc(Nc2nccc(N3CCC(NC(=O)C(C)c4ccc(Cl)cc4)C3)n2)cc(OC)c1OC (stereo not drawn) [GSK1379757]	0%	0%	0%	5%	6%	29%	0%	0%	10%	0%	43%	1%
Cc1cccc(-c2cc(-c3c[nH]nc3-c3ccccn3)ccn2)c1 [GW679395]	0%	0%	15%	29%	0%	36%	0%	0%	47%	0%	44%	12%
Cc1cc(Nc2nc(-c3cccc(C)n3)nc3ccccc23)ccn1 [GW872411]	0%	0%	0%	0%	0%	0%	0%	0%	20%	0%	0%	0%
Cc1nnc(-c2ccc3ncn(-c4ccc(S(C)=O)cc4)c3c2)o1 (stereo not drawn)	0%	0%	4%	7%	0%	21%	12%	0%	0%	13%	1%	0%
Nc1ncnc2c1ncn2-c1ccc(Cl)cc1 [AH2635]	0%	0%	0%	0%	0%	27%	0%	0%	32%	0%	32%	0%
CCn1c(-c2nonc2N)nc2ccccc21 [SB-693162/GW549034]	46%	0%	0%	0%	0%	87%	0%	0%	23%	1%	0%	10%
COc1cc2ncn(-c3cc(OCCCc4ccccc4)c(C(N)=O)s3)c2cc1OC [GSK205189]	0%	0%	19%	0%	0%	0%	0%	0%	0%	0%	6%	0%
Cc1cccc(-c2nc(Nc3ccc4c(cnn4C)c3)c3ccccc3n2)n1 [GW876731]	0%	0%	32%	0%	0%	42%	0%	14%	10%	7%	0%	16%
COc1cc(Nc2ccnc3ccc(C(F)(F)F)cc23)cc(OC)c1OC [GW577382]	4%	16%	44%	13%	1%	0%	12%	0%	30%	25%	4%	0%
COc1cc2ncn(-c3cc(OCc4ccncc4)c(C(N)=O)s3)c2cc1OC [GSK336313]	8%	0%	4%	0%	35%	30%	1%	0%	5%	0%	42%	0%
COc1cc2ncn(-c3cc(OCc4ccncc4Br)c(C(N)=O)s3)c2cc1OC [GW854278]	0%	0%	0%	0%	0%	61%	15%	0%	4%	0%	30%	10%
COc1cc(Nc2nccc(N3CCC(NC(=O)C4COc5ccccc5O4)C3)n2)cc(OC)c1OC (stereo not drawn) [GSK1379761]	9%	0%	19%	27%	0%	8%	14%	0%	26%	0%	34%	39%
COc1cccc(-n2cnc3c(N)ncnc32)c1 [SKF-97416]	4%	0%	1%	0%	0%	45%	42%	25%	0%	22%	0%	52%
CN1C(=O)C(Nc2ccccc2)=C(c2ccccc2)C1=O [SB-300079]	0%	2%	0%	0%	3%	8%	0%	23%	0%	10%	0%	0%

SMILES	%Inh (YANK1)	%Inh (YANK2)	%Inh (YANK3)	%Inh (YES)	%Inh (YSK1)	%Inh (YSK4)	%Inh (ZAK)	%Inh (ZAP70)	%Inh (p38-alpha)	%Inh (p38-beta)	%Inh (p38-delta)	%Inh (p38-gamma)
CCc1ccc(-c2ccc3c(c2)-c2nn(C)cc2S(=O)(=O)N3C)cc1	0%	12%	0%	0%	0%	0%	0%	0%	0%	12%	22%	9%
CCn1c(-c2ccoc2)nc2cnccc21 [SB-733887]	0%	4%	27%	0%	12%	49%	34%	0%	0%	0%	25%	12%
COC(=O)c1c(-c2ccccc2)c2cc(C)ccc2c(=O)n1Cc1ccccc1	0%	0%	17%	0%	0%	0%	25%	0%	8%	0%	21%	0%
Nc1n[nH]c2ncc(-c3ccccc3)cc12 [SB-517081]	9%	0%	23%	20%	8%	52%	25%	0%	13%	0%	24%	31%
Nc1n[nH]c2nnc(-c3ccccc3)c(-c3ccccc3)c12 [GW554060]	7%	0%	26%	17%	0%	16%	5%	0%	0%	0%	27%	0%
O=C(Nc1n[nH]c2nc(-c3ccccc3)c(Br)cc12)C1CC1 [SB-708998]	7%	10%	11%	12%	0%	95.3%	9%	5%	7%	41%	0%	26%
O=C1NC(=O)C(c2ccccc2)=C1Nc1cccc(O)c1 [SB-390534]	0%	0%	0%	0%	8%	0%	8%	0%	1%	3%	0%	15%
Cc1ccc(-c2ccc3c(ccc4sc5c(c43)NC[C@@H](C)N=C5N(C)C)n2)cn1	0%	0%	0%	0%	0%	0%	0%	0%	0%	0%	10%	14%
COc1ccc(CNC(=O)NC2CCN(c3ccnc(Nc4ccc(F)cc4)n3)C2)cc1 (stereo not drawn) [GSK1379706]	12%	0%	0%	0%	25%	0%	0%	20%	44%	0%	38%	4%
CCC(=O)c1c(-c2ccccc2)c2cc(Cl)ccc2c(=O)n1Cc1cc(C(=O)NC2CC2)n(C)n1	0%	9%	20%	0%	4%	0%	23%	0%	16%	0%	35%	9%
COc1ccc(Nc2nccc(N3CCC(NS(=O)(=O)c4ccc(NC(C)=O)cc4)C3)n2)cc1 (stereo not drawn) [GSK1379729]	8%	3%	0%	10%	0%	1%	24%	0%	82%	17%	30%	17%
O=c1cc(N2CCOCC2)nc2n(Cc3ccc(F)c(Cl)c3)ccn12 [GSK2297099]	1%	11%	0%	11%	18%	6%	5%	0%	0%	0%	36%	0%
O=C(NCCNc1ccnc(Nc2ccc(F)cc2)n1)Nc1ccc2c(c1)OCO2 [GSK1379882]	0%	1%	0%	0%	17%	9%	100%	0%	19%	0%	37%	19%
CCCC(=O)Nc1n[nH]c2ncc(-c3cccc4ccccc34)cc12 [SB-642057]	0%	6%	42%	9%	8%	57%	54%	0%	14%	4%	26%	39%
COC(=O)c1c(-c2ccccc2)c2cc(Br)ccc2c(=O)n1Cc1ccc(S(C)(=O)=O)cc1	0%	6%	36%	0%	4%	13%	32%	0%	17%	9%	38%	29%
